Hit rate of the full screen: of about 420,000 compounds, about 50,000 (12%) were called active. About 26% were inconclusive and are not listed. Calls follow the shape of the dose curve; as a rule, active = well fitted inhibition curve with a large enough effect; inconclusive = small, poorly fitted or top-dose-only effect; inactive = flat fitted curve, though single readings scatter. Many of the other results were omitted from the sample, so actives are more common in it than they were. *1 amine or outer side, *2 acyl side, *3 side chain or, on linkers, in order; H or OH if unused. Where a SMILES comes first, the peptide text is derived from it. Bridges are numbered along the chain shown (N, C = ends). [ ]: non-standard residue; d: D form. The star is where a group is joined. X12 = NC1=N[C@@H]([C@H](N[*:1])C(=O)[*:2])C[C@H](O)N1; ΔAla(Z-3-ureido) = NC(=O)N/C=C(\N)C(=O)O; β3hOrn = NCCC[C@H](N)CC(=O)*; Dap = NC[C@H](N)C(=O)O
Assay: qHTS for Inhibitors of human tyrosyl-DNA phosphodiesterase 1 (TDP1): qHTS in cells in presence of CPT; also: nearly all actives have a fitted effect of over 55% in size
Details: chicken DT40 Tdp1-/-;hTDP1 cells + 20 nM CPT, ATP luminescence, 48 h; series mostly up to 46.2 µM; activity change, negative = growth inhibition: at the top concentration
Summary of the method: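 Cell growth measured by CellTiter-Glo luminescence after a minimum 48 h, 37 C compound exposure with 20 nM CPT in Tdp1-knockout DT40 cells stably expressing hTDP1, seeded 400/well; qHTS titration format.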
% is scaled to controls: 0 for no effect and ±100 for the full control effect; potency is read from the fitted curve at half-maximal effect.

Row | SMILES | activity change, negative = growth inhibition | Potency
1 | Cc1ccc(CN(C(=O)c2ccccc2[N+](=O)[O-])c2ccccn2)cc1 | – | 11.6 µM (active)
2 | Cc1ccc(-c2cn3c(n2)sc2cc(C(=O)NCCCc4ccccc4)ccc23)cc1 | – | 14.6 µM (active)
3 | CCCCCNC(=O)C(c1ccc(OC)cc1)n1c(=O)c(-c2ccccc2)nc2ccccc21 (stereo not given) | – | 23.1 µM (active)
4 | Fc1ccc(-c2ccc(NCCN3CCOCC3)nn2)cc1 | 14.9% (inactive) | –
5 | COc1cccc(/C=C/c2ccc3ccccc3n2)c1OC(C)=O | -23.5% (inactive) | –
6 | O=C(CCN1C(=O)[C@H]2CC=CC[C@H]2C1=O)NCc1nc(-c2ccccc2)no1 | -5.36% (inactive) | –
7 | CCN(CC)CC(=O)Nc1nn(-c2ccccc2)nc1C(N)=O | -6.91% (inactive) | –
8 | O=C(Nc1nnc(SCc2ccc(Cl)cc2Cl)s1)C1COc2ccccc2O1 (stereo not given) | -17.7% (inactive) | –
9 | CCOC(=O)NN1C(=O)c2ccccc2NC1c1cccc(O)c1 (stereo not given) | 7.21% (inactive) | –
10 | CCCCc1c(-c2ccc(Br)cc2)ncn1CCc1ccccc1OC | – | 1.3 µM (active)
11 | NCCC[C@H](N)CC(=O)N[C@H]1CNC(=O)[C@H]([C@H]2C[C@H](O)NC(N)=N2)NC(=O)/C(=C/NC(N)=O)NC(=O)[C@H](CO)NC(=O)[C@H](CO)NC1=O (β3hOrn-[Dap]SS[ΔAla(Z-3-ureido)][X12]; lactam 1-C) | -9.6% (inactive) | –
12 | CCOC(=O)c1cc(-c2ccc(OC)c(S(=O)(=O)Nc3ccc(OC)cc3OC)c2)on1 | -18% (inactive) | –
13 | Nn1c(SCC(=O)NC2CCCC2)nnc1-c1ccccc1F | -15.8% (inactive) | –
14 | O=C(Nc1ccccc1)/C(=C\c1ccco1)NC(=O)c1ccco1 | -12.4% (inactive) | –
15 | CCOc1ccc(S(=O)(=O)N(CC(=O)O)c2ccccc2)cc1 | -2.16% (inactive) | –
16 | CCCCCCCCn1c2c(c(=N)c3c1CCC3)CCCC2 | – | 0.92 µM (active)
17 | O=C1NC[C@@H](CCCCN2CCN(CCc3ccc(O)cc3)C(=O)C2=O)N(CC2CCCCC2)C1=O | 1.35% (inactive) | –
18 | COc1ccc(N2CC(C(=O)N[C@@H](C)C(=O)N3CCCCC3)CC2=O)cc1 (stereo not given in full) | 2.81% (inactive) | –
19 | COc1cc([N+](=O)[O-])ccc1NC(=O)COC(=O)CCOc1ccc(C)cc1 | – | 6.51 µM (active)
20 | Cc1cc(C(=O)COc2ccccc2[N+](=O)[O-])c(C)n1-c1cccc(S(=O)(=O)N2CCOCC2)c1 | – | 16.4 µM (active)
21 | CCCCCCNC(=O)O[C@H]1CN(C(=O)OC(C)C)N(C(=O)OC(C)C)[C@@H]2CN(S(=O)(=O)c3ccc(C)cc3)C[C@]12O | – | 18.4 µM (active)
22 | CCCc1nc2ccccc2c(=O)n1/N=C/c1ccc(O)c(O)c1 | – | 11.6 µM (active)

Row | SMILES | activity change, negative = growth inhibition | Potency
23 | COCCNC(=O)C1C(=O)Nc2ccccc2C(=O)N1c1ccc2c(c1)OCCO2 (stereo not given) | -9.47% (inactive) | –
24 | COCCn1c(N)c(NCc2ccccc2)c(=O)[nH]c1=O | -27.3% (inactive) | –
25 | COc1ccc(CN2C(=O)C(CC(=O)NCCN3CCOCC3)CC(C(=O)N(C(C)C)C(C)C)=C2C)cc1 (stereo not given) | -29.1% (inactive) | –
26 | CN(c1ccccc1)S(=O)(=O)c1ccc(Cl)c(C(=O)OCC(N)=O)c1 | 0.976% (inactive) | –
27 | Cc1cccc(NC(=O)CN2C(=O)c3ccccc3C2=O)c1C | 6.02% (inactive) | –
28 | CN(Cc1c(F)cccc1Cl)C(=O)CNC(=O)c1ccc2c(c1)OCO2 | -12.9% (inactive) | –
29 | CC(=O)Oc1ccc(C(C)=O)c2c1OCCO2 | -4.02% (inactive) | –
30 | Cc1ccc(S(=O)(=O)NC2CCCCCC2)cc1 | -0.605% (inactive) | –
31 | COc1ccc(C(=O)NCCNc2ccc([N+](=O)[O-])cn2)cc1 | -12.2% (inactive) | –
32 | Cc1c(C(=O)NCCCc2ccccc2)cccc1[N+](=O)[O-] | 9.3% (inactive) | –
33 | COc1cc2cc(C(=O)N/N=C/c3cccc(OC)c3OC)[nH]c2cc1OC | -7.05% (inactive) | –
34 | NCCCCC(C(=O)O)N(C(=O)OCc1ccccc1)C(=O)OCc1ccccc1 (stereo not given) | -4.29% (inactive) | –
35 | Cc1ccccc1CSc1nc(-c2ccccc2)nc2c1Cc1c(CO)cnc(C)c1O2 | 6.78% (inactive) | –
36 | Cc1cc(C(=O)CSc2nc(N)cc(=O)[nH]2)c(C)n1CCc1ccc(Cl)cc1 | – | 16.4 µM (active)
37 | N#C/C(=C\N1CCOCC1)S(=O)(=O)c1ccc(Cl)cc1 | -4.67% (inactive) | –
38 | O=C(Nc1nnc(SCc2c(Cl)cccc2Cl)s1)c1cccc([N+](=O)[O-])c1 | -2.24% (inactive) | –
39 | Cc1sc2ncn(CC(=O)NCCCC(=O)NCc3ccc(F)cc3)c(=O)c2c1C | 1.23% (inactive) | –
40 | Cc1ccc(SCC(=O)Nc2ccc3c(c2)OCCO3)cc1 | 0.128% (inactive) | –
41 | COc1cc(C(C)=O)ccc1OC(=O)CN1C(=O)c2ccccc2C1=O | 10.9% (inactive) | –
42 | CCN(CC)CCCNC(=O)COc1ccc2oc3c(c2c1)CCCC3 | -13.5% (inactive) | –
43 | Cc1ccc(-c2noc(CSc3nnnn3-c3ccccc3)n2)cc1 | -3.52% (inactive) | –
44 | Cc1ccc(/C=N/NC(=O)Cn2ccc(C(F)(F)F)n2)o1 | 11.8% (inactive) | –

Row | SMILES | activity change, negative = growth inhibition | Potency
45 | NC(=O)C1CCN(CC(O)CSc2ccc(F)cc2)CC1 (stereo not given) | 5.2% (inactive) | –
46 | Cc1cccc(NC(=O)CCn2c(=O)oc3ccccc32)c1 | 15.7% (inactive) | –
47 | Cc1ccc(S(=O)(=O)N2CC[C@H]3[C@@H](C2)C(=O)C[C@@H](c2ccccc2)N3S(=O)(=O)c2ccc(C)cc2)cc1 | -12.4% (inactive) | –
48 | Cn1c2ccccc2c2cc(/C=C(\NC(=O)c3ccccc3)C(=O)NCC(=O)O)ccc21 | 7.78% (inactive) | –
49 | CCOC(=O)C1=NN(c2ccc(Cl)cc2)/C(=C/C2=NCCc3cc(OC)c(OC)cc32)S1 | -21.4% (inactive) | –
50 | Cc1cc(Br)cn2c(Cc3ccccc3C(F)(F)F)c(-c3ccc(Cl)cc3)nc12 | -17% (inactive) | –
51 | Cc1ccc(-n2c(SCC(=O)N/N=C/C=C/c3ccccc3[N+](=O)[O-])nc3ccccc3c2=O)cc1 | -19.7% (inactive) | –
52 | Cc1cc(C(=O)Nc2c(C)n(C)n(-c3ccccc3)c2=O)cs1 | -15% (inactive) | –
53 | Cc1nc2cnc(Nc3ccccc3)nc2n(Cc2ccc(F)cc2)c1=O | -13.7% (inactive) | –
54 | CCOc1cccc(-n2nnnc2-c2ccc(OC)cc2)c1 | – | 2.91 µM (active)
55 | O=C(C1CC1)N1N=C(c2ccc(Br)cc2)CC1(O)C(F)(F)F (stereo not given) | -23.5% (inactive) | –
56 | COc1ccccc1N1CCN(/N=C\C(Br)=C\c2ccccc2)CC1 | – | 8.2 µM (active)
57 | CC(=O)c1cccc(OCC(=O)OCC(=O)Nc2cc(S(=O)(=O)N3CCCCC3)ccc2C)c1 | -0.0276% (inactive) | –
58 | O=C(CN1C(=O)C2C3C=CC(C3)C2C1=O)NCC1COc2ccccc2O1 (stereo not given) | 2.17% (inactive) | –
59 | COc1ccccc1N(CC(=O)N/N=C(\C)c1ccccc1O)S(=O)(=O)c1ccc(C)cc1 | -94.3% (inactive) | –
60 | O=C(COC(=O)c1cncc(Br)c1)Nc1ccc(S(=O)(=O)N2CCOCC2)cc1 | -19.1% (inactive) | –
61 | N#Cc1ccccc1NC(=O)c1ccc2c(c1)OCO2 | -4.16% (inactive) | –
62 | CCOC(=O)N1CCC(NC(=O)Cn2cc3c(n2)CCCCC3)CC1 | -15.7% (inactive) | –
63 | O=c1cc(CO)oc(C(Nc2cccc(C(F)(F)F)c2)c2ccccn2)c1O (stereo not given) | 1.12% (inactive) | –
64 | Cc1nnsc1C(=O)N/N=C/c1cccc(C(F)(F)F)c1 | 2.4% (inactive) | –
65 | CC(C)n1cnc2c(Nc3cccc(Cl)c3)nc(N(CCO)CCCO)nc21 | – | 10.3 µM (active)

— PubChem BioAssay AID686979 (National Center for Advancing Translational Sciences (NCATS), 2013)
